From PubChem BioAssay (Tox21)
Where “and” joins values, the source holds several entries; their conditions need not be identical. Equal entries are not always repeated. Inconclusive results are not listed. A call without a number means that no potency is given here. Some structures have more than one record in an assay (separate samples or runs), and their calls can disagree. Calls of active or inactive are those of the source. Unless noted, calls come from the whole dose curve; as a rule, active = well fitted curve in the direction sought with a large enough effect in the repeat runs; inconclusive = weak or mixed curves; inactive = no such curve, though single readings can be large; an effect the other way counts as inactive or inconclusive.

Assays:
[1] = qHTS assay to identify small molecule antagonists of the sonic hedgehog signaling (Shh) pathway (AID 1259369; calls by dose curve; note: nearly all actives have a fitted effect of over 45% in size; note: potency is the fitted concentration of half-maximal effect)
In short: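 Read-out is luminescence from a firefly luciferase gene controlled by the Gli1 response element, in 3T3Gli1-Luc cells pre-incubated 4hr then exposed to compounds and conditioned medium for 24hr.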

[2] = target: Estrogen receptor beta (Homo sapiens) (UniProt Q92731); experiment: qHTS assay to identify small molecule agonists of the estrogen receptor beta (ER-beta) signaling pathway (AID 1259377; active = well fitted activation curve with a large enough effect in the signal ratio in the repeat runs, not every such curve was filed as active; the % refers to the signal ratio)
In short: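 Measured by fluorescence intensity from a B/G FRET beta-lactamase substrate (2 h, room temperature) in ER-beta-UAS-bla HEK293T cells treated with DMSO-dissolved compounds for 16 hr at 37C and 5% CO2.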

[3] = target: Estrogen receptor beta (Homo sapiens) (UniProt Q92731); experiment: qHTS assay to identify small molecule antagonists of the estrogen receptor beta (ER-beta) signaling pathway (AID 1259378; active = well fitted inhibition curve with a large enough effect in the signal ratio in the repeat runs, not every such curve was filed as active; the % refers to the signal ratio)
In short: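 ER-beta-UAS-bla HEK293T (GripTite) cells in 2% charcoal-stripped FBS medium were preincubated 6 hr at 37C, dosed with compound, then stimulated with 1 nM E2 (final) for 16 hr; beta-lactamase reporter read by B/G FRET fluorescence after 2 hr substrate loading.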

[4] = qHTS assay to identify small molecule agonists of the androgen receptor (AR) signaling pathway in the presence of an antagonist - cell viability counter screen (AID 1259379);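 note: MDA-kb2 human breast cancer cells carrying an MMTV luciferase reporter; series mostly up to about 92 µM; nearly all actives have a fitted effect of over 25% in size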
In short: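 Each compound was tested at 15 concentrations on MDA-kb2 cells in the presence of 3.0uM nilutamide. Viability was measured by CellTiter-Fluor fluorescence after a 16 hr incubation at 37C in a CO2-free atmosphere.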

[5] = qHTS assay to identify small molecule antagonists of the estrogen receptor beta (ER-beta) signaling pathway - cell viability counter screen (AID 1259382); note: series mostly up to about 92 µM; nearly all actives have a fitted effect of over 55% in size
In short: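 CellTiter-Glo ATP luminescence measured after the LiveBLAzer read in the same wells; ER-beta-UAS-bla HEK293T cells, 16 hr compound treatment with 1nM 17-beta-estradiol agonist at 37C, 5% CO2.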

[6] = target: Estrogen receptor (Homo sapiens) (UniProt P03372); experiment: qHTS assay to identify small molecule agonists of the estrogen receptor alpha (ER-alpha) signaling pathway in the presence of an antagonist (AID 1259383; calls by dose curve; note: top concentration of the series differs between compounds; nearly all actives have a fitted effect of over 15% in size)
In short: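 Luminescent ERE-luciferase reporter, VM7Luc4E2 cells (endogenous ER-alpha); 10.0nM ICI-182,780 final; 15-point compound titration; 22hr at 37C; ONE-Glo, 30min RT.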

[7] = qHTS assay to identify small molecule agonists of the estrogen receptor alpha (ER-alpha) signaling pathway in the presence of an antagonist - cell viability counter screen (AID 1259386);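 note: series mostly up to about 92 µM; cells exposed to compounds for 22 h at 37 °C before the viability read; nearly all actives have a fitted effect of over 30% in size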
In short: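 Using estrogen-depleted VM7Luc4E2 cells, the 15-concentration compound series was applied together with 10.0nM ICI-182,780 and incubated 22hr at 37C/5% CO2. Cell viability was then scored by CellTiter-Fluor.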

[8] = target: Progesterone receptor (Homo sapiens) (UniProt P06401); experiment: qHTS assay to identify small molecule agonists of the progesterone receptor (PR) signaling pathway (AID 1346784; calls by dose curve; note: nearly all actives have a fitted effect of over 30% in size)
In short: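 The screen uses PR-UAS-bla HEK 293T cells in charcoal-stripped serum (2%). Compounds are applied for 16 hr at 37C after a 6 hr pre-incubation, and reporter activity is detected with a FRET beta-lactamase substrate after 2 hr at room temperature.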

[9] = target: Progesterone receptor (Homo sapiens) (UniProt P06401); experiment: qHTS assay to identify small molecule antagonists of the progesterone receptor (PR) signaling pathway (AID 1346795; active = well fitted inhibition curve with a large enough effect in the signal ratio in the repeat runs, not every such curve was filed as active; the % refers to the signal ratio; note: potency is the fitted concentration of half-maximal effect)
In short: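 After 6 hr plating at 37C in 2% stripped-serum medium, PR-UAS-bla HEK293T cells got compounds, then 1 nM R5020. Sixteen hours later, LiveBLAzer substrate was applied for 2 hr at room temperature and fluorescence was recorded.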

[10] = qHTS assay to identify small molecule antagonists of the progesterone receptor (PR) signaling pathway - cell viability counter screen (AID 1346798); note: series mostly up to about 92 µM; nearly all actives have a fitted effect of over 50% in size
In short: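 Viability was determined by ATP-based luminescence (CellTiter-Glo) in PR-UAS-bla HEK293T cells cultured in 2% charcoal-stripped serum and incubated 16 hr with compounds under R5020 stimulation.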

[11] = qHTS assay to identify small molecule agonists of the progesterone receptor (PR) signaling pathway - cell viability counter screen (AID 1346799; calls by dose curve; note: nearly all actives have a fitted effect of over 45% in size)
In short: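 Viability was scored by ATP luminescence (CellTiter-Glo, 30 min, room temperature) in the same wells used for the reporter readout, after 16 hr compound exposure of PR-UAS-bla HEK293T cells.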

[12] = qHTS assay to identify small molecule antagonists of the TGF-beta/Smad signaling pathway - cell viability counter screen (AID 1346824); note: nearly all actives have a fitted effect of over 50% in size
In short: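 SBE-bla HEK 293T cells were plated overnight at 37 C, then given compounds in DMSO plus TGF-beta1 (added as 0.25 ng/mL solution) for 5 hr. After the bla read, CellTiter-Glo was added to the same wells and luminescence read after 30 min at room temperature.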

[13] = qHTS assay to identify small molecule agonists of the TGF-beta/Smad signaling pathway - cell viability counter screen (AID 1346829); note: top concentration of the series differs between compounds; nearly all actives have a fitted effect of over 45% in size
In short: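 In parallel with the Smad reporter read, viability of HEK 293T cells stably carrying SBE-bla is quantified by ATP luminescence following 5 hr compound treatment.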

[14] = Human pregnane X receptor (PXR) small molecule agonists, qHTS cell viability counter screen (AID 1346977); note: nearly all actives have a fitted effect of over 50% in size; note: potency is the fitted concentration of half-maximal effect
In short: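 HepG2 cells stably carrying the PXR-Luc reporter are cultured with 5% charcoal-stripped FBS and treated with compounds for 24hr. CellTiter-Fluor is added at 23hr and fluorescence is read after 1hr.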

[15] = qHTS assay to identify small molecule agonists or antagonists of the thyroid stimulating hormone receptor (TSHR) signaling pathway - wild type cell line counter screen (AID 1259384; calls by dose curve)
In short: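 Wild-type HEK293 cells were plated 18 h at 37 C/5% CO2, pin-dosed with compound plus Ro20-1724 medium, held 30 min at room temperature, then given cAMP-d2 and anti-cAMP-cryptate; fluorescence was read after 1 h. Fifteen concentrations, triplicate.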

[16] = target: Thyrotropin receptor (Homo sapiens) (UniProt P16473); experiment: qHTS assay to identify small molecule antagonists of the thyroid stimulating hormone receptor (TSHR) signaling pathway (AID 1259385; calls by dose curve; note: nearly all actives have a fitted effect of over 20% in size)
In short: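 TSHR-HEK293 cells were plated and held 18 h at 37C/5% CO2, then given compound plus Ro20-1724 and stimulated with TSH at 1.5 ng/mL final. After 30 min at room temperature, cAMP was detected with cAMP-d2/anti-cAMP-cryptate (1 h) by fluorescence.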

[17] = qHTS assay to identify small molecule agonists of the TGF-beta/Smad signaling pathway (AID 1346859; active = well fitted activation curve with a large enough effect in the signal ratio in the repeat runs, not every such curve was filed as active; the % refers to the signal ratio; note: series mostly up to about 77 µM)
In short: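 Dual-wavelength fluorescence (460/530 nm emission) quantified beta-lactamase expression under the Smad binding element in HEK 293T cells following 5 hr compound treatment at 37 C.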

[18] = target: Thyrotropin-releasing hormone receptor (Homo sapiens) (UniProt P34981); experiment: qHTS assay to identify small molecule antagonists of the thyrotropin-releasing hormone receptor (TRHR) signaling pathway (AID 1346877; active = well fitted inhibition curve with a large enough effect in the repeat runs, not every such curve was filed as active; note: series mostly up to about 51 µM)
In short: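 Calcium signal in dye-loaded TRHR/HEK293 cells; compounds added 5 min before TRH (1 nM final); fluorescence monitored 3 min at 1 s steps.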

[19] = target: Thyrotropin-releasing hormone receptor (Homo sapiens) (UniProt P34981); experiment: qHTS assay to identify small molecule agonists of the thyrotropin-releasing hormone receptor (TRHR) signaling pathway (AID 1346891; calls by dose curve;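 note: HEK293 cells expressing TRHR with calcium dye readout; series mostly up to about 58 µM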)
In short: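 Kinetic fluorescence (3 min, 1 s intervals) reported intracellular calcium after compound transfer onto TRHR-Hek293 cells pre-loaded with dye for 2 h at 37 °C.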

[20] = qHTS assay to identify small molecule agonists of the estrogen receptor beta (ER-beta) signaling pathway - cell viability counter screen (AID 1259380); note: nearly all actives have a fitted effect of over 30% in size
In short: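 Compounds dissolved in DMSO were pin-transferred onto ER-beta-UAS-bla HEK293T cells that had settled 6 hr, and exposure ran 16 hr at 37C. Following the reporter read, CellTiter-Glo luminescence after 30 min at room temperature indicated cytotoxicity.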

Chain of Estrogen receptor (Homo sapiens) (P03372 whole entry, looked up): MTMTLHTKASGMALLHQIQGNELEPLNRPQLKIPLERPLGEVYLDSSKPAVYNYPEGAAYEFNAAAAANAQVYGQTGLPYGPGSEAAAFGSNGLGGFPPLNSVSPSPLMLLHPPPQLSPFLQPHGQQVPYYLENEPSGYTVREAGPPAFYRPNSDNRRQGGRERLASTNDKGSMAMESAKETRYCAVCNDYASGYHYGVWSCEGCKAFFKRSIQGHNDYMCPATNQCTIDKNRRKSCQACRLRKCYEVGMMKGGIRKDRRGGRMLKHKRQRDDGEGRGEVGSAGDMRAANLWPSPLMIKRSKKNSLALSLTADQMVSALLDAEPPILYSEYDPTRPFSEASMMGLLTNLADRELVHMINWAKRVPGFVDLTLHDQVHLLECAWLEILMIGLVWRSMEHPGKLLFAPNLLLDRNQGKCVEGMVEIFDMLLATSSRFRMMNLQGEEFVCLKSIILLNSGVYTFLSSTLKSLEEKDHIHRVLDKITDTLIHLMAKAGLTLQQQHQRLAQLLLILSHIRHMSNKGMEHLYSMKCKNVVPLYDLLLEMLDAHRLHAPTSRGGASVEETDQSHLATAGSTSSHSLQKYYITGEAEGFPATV
Chain of Progesterone receptor (Homo sapiens) (P06401 whole entry, looked up): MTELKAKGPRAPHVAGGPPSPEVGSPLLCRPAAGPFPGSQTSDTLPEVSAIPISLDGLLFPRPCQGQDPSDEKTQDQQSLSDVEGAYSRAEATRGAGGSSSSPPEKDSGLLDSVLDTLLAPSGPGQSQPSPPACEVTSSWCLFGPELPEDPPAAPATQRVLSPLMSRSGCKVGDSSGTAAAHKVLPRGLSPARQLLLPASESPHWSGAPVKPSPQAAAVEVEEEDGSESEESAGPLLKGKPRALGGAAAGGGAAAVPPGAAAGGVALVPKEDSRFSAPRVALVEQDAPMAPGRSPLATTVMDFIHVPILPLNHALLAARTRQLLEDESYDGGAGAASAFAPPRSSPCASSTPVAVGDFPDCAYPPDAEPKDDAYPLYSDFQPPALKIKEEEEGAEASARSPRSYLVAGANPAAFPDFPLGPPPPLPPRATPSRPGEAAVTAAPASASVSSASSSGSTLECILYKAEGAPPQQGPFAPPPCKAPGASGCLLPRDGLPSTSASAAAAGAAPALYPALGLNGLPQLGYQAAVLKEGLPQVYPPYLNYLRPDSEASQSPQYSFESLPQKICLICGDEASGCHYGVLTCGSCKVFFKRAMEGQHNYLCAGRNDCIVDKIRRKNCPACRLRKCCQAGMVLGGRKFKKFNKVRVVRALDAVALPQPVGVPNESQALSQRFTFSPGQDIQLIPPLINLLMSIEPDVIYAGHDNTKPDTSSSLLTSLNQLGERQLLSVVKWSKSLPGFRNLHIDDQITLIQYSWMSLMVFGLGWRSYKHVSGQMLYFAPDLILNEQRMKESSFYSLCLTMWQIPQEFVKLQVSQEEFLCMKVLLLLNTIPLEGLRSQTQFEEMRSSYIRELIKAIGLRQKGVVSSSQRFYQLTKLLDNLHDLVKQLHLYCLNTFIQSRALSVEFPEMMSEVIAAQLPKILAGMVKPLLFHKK
Chain of Thyrotropin-releasing hormone receptor (Homo sapiens) (P34981 whole entry, looked up): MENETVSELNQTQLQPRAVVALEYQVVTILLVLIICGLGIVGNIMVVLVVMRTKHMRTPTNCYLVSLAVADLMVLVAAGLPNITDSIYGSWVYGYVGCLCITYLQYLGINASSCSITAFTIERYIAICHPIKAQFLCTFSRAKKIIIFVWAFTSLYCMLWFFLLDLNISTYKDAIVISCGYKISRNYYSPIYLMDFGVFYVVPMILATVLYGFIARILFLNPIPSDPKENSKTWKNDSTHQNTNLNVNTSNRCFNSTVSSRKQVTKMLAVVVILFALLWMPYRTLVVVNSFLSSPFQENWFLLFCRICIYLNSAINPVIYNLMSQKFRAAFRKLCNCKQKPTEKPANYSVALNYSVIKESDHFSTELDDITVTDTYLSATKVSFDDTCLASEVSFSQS
Chain of Estrogen receptor beta (Homo sapiens) (Q92731 whole entry, looked up): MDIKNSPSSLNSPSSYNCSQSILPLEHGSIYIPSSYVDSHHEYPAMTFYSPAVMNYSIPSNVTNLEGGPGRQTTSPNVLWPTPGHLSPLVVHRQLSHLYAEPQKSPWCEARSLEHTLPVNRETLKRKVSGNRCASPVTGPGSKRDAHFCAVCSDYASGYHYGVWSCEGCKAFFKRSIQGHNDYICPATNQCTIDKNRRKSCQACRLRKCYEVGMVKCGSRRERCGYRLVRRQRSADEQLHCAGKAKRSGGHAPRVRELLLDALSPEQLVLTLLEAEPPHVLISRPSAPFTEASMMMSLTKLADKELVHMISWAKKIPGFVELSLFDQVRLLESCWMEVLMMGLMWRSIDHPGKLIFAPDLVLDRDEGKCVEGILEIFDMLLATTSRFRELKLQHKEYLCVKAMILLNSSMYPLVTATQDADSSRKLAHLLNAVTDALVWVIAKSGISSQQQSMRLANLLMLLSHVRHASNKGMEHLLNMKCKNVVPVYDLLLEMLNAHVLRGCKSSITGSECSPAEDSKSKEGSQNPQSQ
Chain of Thyrotropin receptor (Homo sapiens) (P16473 whole entry, looked up): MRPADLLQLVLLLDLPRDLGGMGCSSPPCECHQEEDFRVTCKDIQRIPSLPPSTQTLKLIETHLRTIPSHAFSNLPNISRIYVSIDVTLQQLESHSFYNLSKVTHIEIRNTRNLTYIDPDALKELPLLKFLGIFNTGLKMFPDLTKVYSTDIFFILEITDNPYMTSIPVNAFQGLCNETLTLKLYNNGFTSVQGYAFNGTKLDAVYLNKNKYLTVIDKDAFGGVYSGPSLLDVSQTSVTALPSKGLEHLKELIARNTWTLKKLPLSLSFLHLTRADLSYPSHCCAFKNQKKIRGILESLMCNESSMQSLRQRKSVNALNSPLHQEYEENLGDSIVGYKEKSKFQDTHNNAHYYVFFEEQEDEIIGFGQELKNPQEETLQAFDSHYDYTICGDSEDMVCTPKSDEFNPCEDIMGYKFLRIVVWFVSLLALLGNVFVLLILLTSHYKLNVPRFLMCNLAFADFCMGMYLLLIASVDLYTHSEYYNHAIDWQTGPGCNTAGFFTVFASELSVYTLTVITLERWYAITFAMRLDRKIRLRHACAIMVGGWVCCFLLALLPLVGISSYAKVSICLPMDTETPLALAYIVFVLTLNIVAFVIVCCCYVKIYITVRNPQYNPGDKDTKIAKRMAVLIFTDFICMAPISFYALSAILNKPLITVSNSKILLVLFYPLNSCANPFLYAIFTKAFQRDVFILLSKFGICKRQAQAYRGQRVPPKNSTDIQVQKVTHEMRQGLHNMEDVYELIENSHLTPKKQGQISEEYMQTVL

Compound: O=[N+]([O-])c1ccc(F)cc1F
- Potency [1]: inactive
- outcome [2]: inactive
- outcome [3]: inactive
- Potency [4]: inactive
- Potency [5]: inactive
- Potency [6]: inactive
- Potency [7]: inactive
- Potency [8]: inactive
- Potency [9]: inactive
- Potency [10]: inactive
- Potency [11]: inactive
- Potency [12]: inactive
- outcome [13]: inactive
- Potency [14]: inactive

Compound: c1ccc([C@H]2CN3CCSC3=N2)cc1
- Potency [1]: inactive
- outcome [2]: inactive
- outcome [3]: inactive
- Potency [4]: inactive
- Potency [5]: inactive
- Potency [6]: inactive
- outcome [15]: inactive
- Potency [16]: inactive
- Potency [7]: inactive
- Potency [8]: inactive
- Potency [9]: inactive
- Potency [10]: inactive
- outcome [13]: inactive
- outcome [17]: inactive
- outcome [18]: inactive
- outcome [19]: inactive
- Potency [14]: inactive

Compound: CC/C=C\CCOC(C)=O
- Potency [1]: inactive
- outcome [2]: inactive
- outcome [3]: inactive
- Potency [4]: inactive
- Potency [20]: inactive
- Potency [5]: inactive
- Potency [6]: inactive
- Potency [16]: inactive
- Potency [7]: inactive
- Potency [8]: inactive
- Potency [9]: inactive
- Potency [10]: inactive
- Potency [11]: inactive
- outcome [13]: inactive
- outcome [17]: inactive
- Potency [14]: inactive

Compound: O=C(O)CN(CCOCCOCCN(CC(=O)O)CC(=O)O)CC(=O)O
- activity change, negative = inhibition [1]: 23.6% [at 0.349 µM] (inactive)
- activation [2]: -3.04% [at 0.348 µM] (inactive)
- activity, negative = inhibition [3]: -7.82% [at 0.349 µM] (inactive)
- activity change, negative = cytotoxicity [4]: 4.76% [at 0.35 µM] (inactive)
- activity change, negative = cytotoxicity [20]: 9.83% [at 0.349 µM] (inactive)
- activity change, negative = cytotoxicity [5]: 2.26% [at 0.349 µM] (inactive)
- cAMP activity change [15]: 3.85% [at 0.349 µM] (inactive)
- activity change, negative = inhibition [16]: 0.526% [at 0.349 µM] (inactive)
- activity change, negative = cytotoxicity [7]: 2.94% [at 0.349 µM] (inactive)
- activation [8]: -1.13% [at 0.349 µM] (inactive)
- activity change, negative = inhibition [9]: 0.191% [at 0.348 µM] (inactive)
- activity change, negative = cytotoxicity [10]: 5.83% [at 0.348 µM] (inactive)
- activity change, negative = cytotoxicity [11]: 5.81% [at 0.349 µM] (inactive)
- viability change, negative = cytotoxic [12]: 3.24% [at 0.29 µM] (inactive)
- activity change, negative = cytotoxicity [13]: 0.742% [at 0.29 µM] (inactive)
- activation [17]: 3.14% [at 0.29 µM] (inactive)
- activity change, negative = cytotoxicity [14]: 6.91% [at 0.349 µM] (inactive)

Compound: COCCCOCCCOC
- Potency [1]: inactive
- outcome [2]: inactive
- outcome [3]: inactive
- Potency [4]: inactive
- Potency [5]: inactive
- Potency [6]: inactive
- Potency [16]: inactive
- Potency [7]: inactive
- Potency [8]: inactive
- Potency [9]: inactive
- Potency [10]: inactive
- Potency [11]: inactive
- Potency [12]: inactive
- outcome [13]: inactive
- outcome [17]: inactive
- outcome [18]: inactive
- outcome [19]: inactive
- Potency [14]: inactive

Compound: CC(C)(CC(=O)O)C(=O)O
- Potency [1]: inactive
- outcome [2]: inactive
- outcome [3]: inactive
- Potency [4]: inactive
- Potency [20]: inactive
- Potency [5]: inactive
- Potency [6]: inactive
- outcome [15]: inactive
- Potency [16]: inactive
- Potency [7]: inactive
- Potency [8]: inactive
- Potency [9]: inactive
- Potency [10]: inactive
- Potency [11]: inactive
- Potency [12]: inactive
- outcome [13]: inactive
- Potency [14]: inactive

Compound: CC(C)c1cc2c(cc1S(=O)(=O)O)[C@@]1(C)CCC[C@@](C)(C(=O)O)[C@@H]1CC2
- Potency [1]: inactive
- outcome [2]: inactive
- outcome [3]: inactive
- Potency [4]: inactive
- Potency [20]: inactive
- Potency [5]: inactive
- Potency [6]: inactive
- Potency [16]: inactive
- Potency [7]: inactive
- Potency [8]: inactive
- Potency [9]: inactive
- Potency [10]: inactive
- Potency [11]: inactive
- Potency [12]: inactive
- outcome [13]: inactive
- outcome [17]: inactive
- outcome [18]: inactive
- outcome [19]: inactive
- Potency [14]: inactive

Compound: COC(=O)C1=C(C)NC(C)=C(C(=O)OC)C1c1ccccc1[N+](=O)[O-]
- Potency [1]: 6.12 µM (active) and 6.68 µM (active)
- outcome [2]: inactive
- outcome [3]: inactive
- Potency [4]: inactive
- Potency [20]: inactive
- Potency [5]: inactive
- Potency [6]: inactive
- Potency [16]: inactive
- Potency [7]: inactive
- Potency [8]: inactive
- Potency [9]: 23.7 µM (active)
- Potency [12]: inactive
- outcome [13]: inactive
- outcome [17]: inactive
- outcome [19]: inactive
- Potency [14]: 48.6 µM (active) and inactive
